Activity calls are given as the source filed them. Rule for the calls: active = hit-call score of the fitted dose curve at least 0.9, where 1 is the maximum; inactive = score below 0.9.

The assay is described as follows: ATG_AP_2_CIS: Attagene CIS-FACTORIAL HepG2 Assay for human Activator Protein 2 (AP-2) (AID 2282932). The note with it: HepG2 AP-2 cis-reporter, Attagene transcription factor profiling; actives raise or lower the signal. As to the method: ATG_CIS is a cell-based, multiplexed-readout assay that uses HepG2, a human liver cell line, with measurements taken at 24 hours after chemical dosing in a 24-well plate.ATG_AP_2_CIS is one of 52 assay component(s) measured or calculated from the ATG_CIS assay. It is designed to make measurements of mRNA induction, a form of inducible reporter, as detected with fluorescence intensity signals by Reverse transcription polymerase chain reaction (RT-PCR) and Capillary electrophoresis technology.Data from the assay component ATG_AP_2_CIS was analyzed into 1 assay endpoint. This assay endpoint, ATG_AP_2_CIS, was analyzed with bidirectional fitting relative to DMSO as the negative control and baseline of activity. Using a type of inducible reporter, measures of mRNA for gain or loss-of-signal activity can be used to understand the reporter gene at the transcription factor-level as they relate to the gene TFAP2A and TFAP2B and TFAP2D. Furthermore, this assay endpoint can be referred to as a primary readout, because this assay has produced multiple assay endpoints where this one serves a reporter gene function. To generalize the intended target to other relatable targets, this assay endpoint is annotated to the dna binding intended target family, where the subfamily is basic helix-turn-helix leucine zipper.
Human liver HepG2 cells are transiently transfected with multiple reporter transcription units (MRTUs) in 6-well plates using FuGene 6 reagent (Roche; 3 ml FuGene/1 mg DNA). The MRTU constructs are regulated by a cis-regulating element (promoter). […] A major difference between the CIS and TRANS system is that in CIS activities of endogenous TFs are measured, whereas the TRANS assay evaluates changes in activities of exogenous, chimeric NR-Gal4 proteins. […] At the end of 24 hour incubation, total RNA was isolated using TriZol reagent (Invitrogen). The isolated RNA is then reverse-transcribed using oligo(dT) primer and Mo-MLV reverse transcriptase (Invitrogen) with DNAse I (Ambion) treatment for 30 min. The one-tenth of the produced cDNA was amplified by PCR using Taq DNA polymerase (Invitrogen) and two reporter sequence-specific primers. The PCR products were fluorescently labeled by primer extension with 6-arboxyfluorescein (6-FAM) 5'-labeled reporter sequence-specific primer (2 min at 95 C, 20 s at 68 C and 10 min at 72 C) and these products were digested with 5U of HpaI (New England Biolabs) for 2h at 37 C. The fragments were purified using Qiaquick PCR columns (Qiagen), analyzed on an ABI 3130xL genetic analyzer (Applied Biosystems) with peak positions identified by using a set of X-rhodamine (ROX)-labeled MapMarker1000 molecular weight standards (BioVentures). The raw capillary electrophoresis data was processed using Attagraph software (Attagene).
For the compound `CC/C(=C\C(=N/O)C(N)=O)C(C)[N+](=O)[O-]` (stereo not given), the compound was classed as inactive.
Regarding `CC(C)CCO`, the outcome was inactive.
The same measure for `COC(=O)c1ccccc1O`: “inactive”; for `Cc1[nH]cnc1C[C@H]1CCc2c(C)c3ccccc3n2C1=O`: “inactive”.
As to `O=C1CCCCCN1`, the compound was classed as inactive.
With `CCCCC(CC)COC(=O)CCCCCCCCC(=O)OCC(CC)CCCC` (stereo not given) the entry was “inactive”; with `CCOCCOCCOCCO`, “inactive”.
`CNS(=O)(=O)c1cc(C(=O)N2CCC(CCN3C4CCC3CC(n3c(C)nc5ccccc53)C4)(c3cccc(F)c3)CC2)c(Cl)cc1F` (stereo not given): the result was inactive.
`Cn1c(=O)cc(Oc2ccc(F)cc2F)c2cnc(NCC(C)(C)O)nc21`: the outcome was inactive.
As to `Cc1c(-c2cccnc2)c2ccccc2n1CCCCC(=O)O`, the compound was classed as inactive.
Take `CC[C@H](C)C(=O)O[C@H]1C[C@@H](C)C=C2C=C[C@H](C)[C@H](CC[C@@H]3C[C@@H](O)CC(=O)O3)[C@H]21`: the compound was called inactive.
`CC(=O)OC[C@H]1O[C@@](COC(C)=O)(O[C@H]2O[C@H](COC(C)=O)[C@@H](OC(C)=O)[C@H](OC(C)=O)[C@H]2OC(C)=O)[C@@H](OC(C)=O)[C@@H]1OC(C)=O`: the compound was classed as inactive.
The same measure for `O=C(O)CCN(C1(C(=O)NO)CCCC1)S(=O)(=O)c1ccc(Oc2ccc(F)cc2)cc1`: “inactive”; for `CC(C)CC(C)(O)C#CC(C)(O)CC(C)C` (stereo not given): “inactive”; for `CCCCCCc1ccc(O)cc1O`: “inactive”.
The same measure for `C[C@](N)(Cc1ccc(O)c(O)c1)C(=O)O`: “inactive”; for `O=C1CCC(N2C(=O)c3ccccc3C2=O)C(=O)N1` (stereo not given): “inactive”.
With `Clc1nc(Cl)c(Cl)c(Cl)c1Cl` the entry was “inactive”; with `CC(C)CCCCCCOC(=O)c1ccc(C(=O)OCCCCCCC(C)C)c(C(=O)OCCCCCCC(C)C)c1`, “inactive”.
As to `C1=CCCC=CCCC=CCC1`, the outcome was inactive.
On to `CC(C)CCCCCCCOC(=O)CCCCC(=O)OCCCCCCCC(C)C`, for which the result was inactive.
In the case of `Cc1ccc(O)cc1`, the compound was called inactive.
Take `COc1ccc2sc(C(=O)Nc3nnn[nH]3)c(OC(C)C)c2c1`: the compound was classed as inactive.
The same measure for `O=C(OC[C@H]1O[C@@H](OC(=O)c2cc(O)c(O)c(OC(=O)c3cc(O)c(O)c(O)c3)c2)[C@H](OC(=O)c2cc(O)c(O)c(OC(=O)c3cc(O)c(O)c(O)c3)c2)[C@@H](OC(=O)c2cc(O)c(O)c(OC(=O)c3cc(O)c(O)c(O)c3)c2)[C@@H]1OC(=O)c1cc(O)c(O)c(OC(=O)c2cc(O)c(O)c(O)c2)c1)c1cc(O)c(O)c(OC(=O)c2cc(O)c(O)c(O)c2)c1`: “inactive”; for `Cc1ccc(S(=O)(=O)O)cc1C`: “inactive”.
`Oc1ccc2c(c1)-c1ccccc1C2`: the compound was called inactive.
For `CNCc1ccc(NC(=O)c2c[nH]c3c2C(=O)CCC3)cc1`, the outcome was inactive.
With `CCNc1ccccc1` the entry was “inactive”; with `CC(=O)c1ccc2c(c1)[C@H](NC(=O)c1ccc(F)cc1)[C@@H](O)C(C)(C)O2`, “inactive”.
Consider `CC(=O)OCCC(C)C`, for which the compound was classed as inactive.
The same measure for `Cn1c(=O)c2c(ncn2C)n(C)c1=O`: “inactive”; for `NC(=O)NO`: “inactive”; for `CC(C)=CCCC(C)CCO` (stereo not given): “inactive”.
As for `Cc1ccc(C)c(O)c1`, the result was inactive.
The same measure for `COc1ccc(-n2nc(C(F)F)cc2-c2ccc(S(C)=O)cc2)cc1` (stereo not given): “inactive”; for `CCn1nc(Cc2ccccc2)cc1C1CCN(C[C@H]2C[C@H](N(C)[C@@H](C(=O)O)C(C)C)C[C@@H]2c2cccc(F)c2)CC1`: “inactive”; for `COCCOCCOCCOC`: “inactive”.
The same measure for `CCc1cc(SCc2sc(-c3ccc(C(F)(F)F)cc3)nc2CN2CCN(c3ccc(OC)cc3)CC2)ccc1OCC(=O)O`: “inactive”; for `CC(C)=CCC/C(C)=C\CO`: “inactive”.
Consider `O=C(O)c1cc(N=Nc2ccc(S(=O)(=O)Nc3ccccn3)cc2)ccc1O`, for which the compound was called inactive.

Values taken from PubChem BioAssay (EPA / NIEHS).
